Records with an inconclusive call do not appear. The source made the active and inactive calls. The calls were made as follows: active = hit-call score of the fitted dose curve at least 0.9, where 1 is the maximum; inconclusive = response in the unintended direction; inactive = score below 0.9.

The term AC50 denotes the concentration giving half of the maximal activity seen.

A short description of test [1]: TOX21_p53_BLA_p2_viability: Viability Assessment in the Tox21 HCT-116 p53 Agonism Beta-lactamase Assay, Phase 2 (AID 2283591).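 Also: compound exposure lasted 16 h at 37 °C; actives lower the ATP signal meaning cytotoxicity.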 An outline of the steps:
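HCT116 p53-bla cells, 4000/well, dosed after 5 h plating (217-fold dilution of DMSO stocks) and incubated 16 h at 37C. Viability taken as cellular ATP by CellTiter-Glo luminescence after 30 min RT; signal loss marks cytotoxicity.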

Test [2] deals with Cellular tumor antigen p53 (Homo sapiens) (UniProt P04637). Briefly: TOX21_p53_BLA_p2_ratio: Tox21 HCT-116 p53 Agonism Beta-lactamase Assay, Ratio, Phase 2 (AID 2283592). The method, boiled down: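 Cleaved-to-uncleaved substrate ratio (460 vs 530 nm) measured in HCT116 cells with an inducible beta-lactamase reporter linked to p53 activity. Compounds incubated 16 h at 37C before 2 h room-temperature CCF4-AM loading.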

Test [3] is described as follows: TOX21_p53_BLA_p3_viability: Viability Assessment in the Tox21 HCT-116 p53 Agonism Beta-lactamase Assay, Phase 3 (AID 2283593).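 Also: cells exposed to compound for 16 h before reading.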 An outline of the steps: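 HCT116 cells, 4000/well, dosed 5 h after plating by pin transfer (217-fold dilution from DMSO stock) and incubated 16 h at 37C, 5% CO2. Viability read as ATP luminescence with CellTiter-Glo after 30 min at room temperature.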

Test [4] concerns the target Cellular tumor antigen p53 (Homo sapiens) (UniProt P04637). In words: TOX21_p53_BLA_p3_ratio: Tox21 HCT-116 p53 Agonism Beta-lactamase Assay, Ratio, Phase 3 (AID 2283596). The method, boiled down:
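Cells were seeded at 4000/well, rested 5 h at 37C, then dosed with DMSO compound solutions (217-fold dilution) for 16 h. CCF4-AM substrate was loaded for 2 h at room temperature, and the 460/530 nm emission ratio was fitted for gain of signal versus DMSO.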

Test [5] shares this target. In words: TOX21_p53_BLA_p5_ratio: Tox21 HCT-116 p53 Agonism Beta-lactamase Assay, Ratio, Phase 5 (AID 2283599). An outline of the steps: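 HCT-116 p53-bla cells (4000/well) plated 5 h, dosed with compound (217-fold DMSO dilution) for 16 h at 37 C; CCF4-AM substrate 2 h at room temperature. Activity is the 460/530 nm emission ratio (405 nm excitation), fitted in gain-of-signal direction versus DMSO.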

Test [6] shares this target. Briefly: TOX21_p53_BLA_p4_ratio: Tox21 HCT-116 p53 Agonism Beta-lactamase Assay, Ratio, Phase 4 (AID 2283601). An outline of the steps: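 HCT-116 p53 beta-lactamase reporter cells (4000/well) preincubated 5 h, then compound (217-fold dilution of DMSO stock) for 16 h at 37C. CCF4-AM substrate added 2 h at room temperature; 460/530 nm emission ratio fitted upward versus DMSO.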

Test [7] can be described thus: TOX21_p53_BLA_p5_viability: Viability Assessment in the Tox21 HCT-116 p53 Agonism Beta-lactamase Assay, Phase 5 (AID 2283600). An outline of the steps: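 Viability is taken from cellular ATP content, measured by luciferase luminescence in the same wells after the beta-lactamase ratio read. Cells are seeded at 4000 per well and exposed to DMSO-dissolved compounds, diluted 217-fold, for 16 h.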

Cellular tumor antigen p53 (Homo sapiens), sequence (P04637 whole entry, looked up): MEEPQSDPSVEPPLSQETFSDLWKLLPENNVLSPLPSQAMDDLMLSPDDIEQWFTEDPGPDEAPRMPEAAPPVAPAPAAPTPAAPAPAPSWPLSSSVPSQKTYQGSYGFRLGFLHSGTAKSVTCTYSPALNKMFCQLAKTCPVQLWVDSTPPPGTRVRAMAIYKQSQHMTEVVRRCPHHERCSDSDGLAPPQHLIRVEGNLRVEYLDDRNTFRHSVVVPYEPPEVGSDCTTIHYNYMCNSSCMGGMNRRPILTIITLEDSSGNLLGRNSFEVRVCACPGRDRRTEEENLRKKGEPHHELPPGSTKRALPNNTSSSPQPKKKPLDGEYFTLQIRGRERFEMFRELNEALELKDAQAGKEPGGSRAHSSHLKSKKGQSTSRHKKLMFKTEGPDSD

Take `O=[N+]([O-])/C=C/c1ccccc1`: the outcome in test [1], in test [3], in test [4], in test [5] and in test [6] was inactive. In test [2], the half-maximal activity concentration (AC50) was 12 µM (active).
For `CC[N+](C)(CC)CCOC(=O)C(O)(c1ccccc1)c1ccccc1`, the outcome in test [1], in test [2], in test [3], in test [4], in test [5] and in test [7] was inactive. The result in test [6] was inactive.

The values above are taken from PubChem BioAssay (EPA / NIEHS).
